# Starred links: 1 amine or outer side, 2 acyl side, 3 side chain; linkers in the order of their positions; H or OH if unused. Positions of bridges follow the written chain, without caps; N, C: chain ends. Non-standard residues stand in square brackets, D forms with d. Residues, ends and D or L forms follow the SMILES beside them. ξ: configuration not given here. *: point of attachment. ΔAla(3-NHCONH2) = NC(=O)NC=C(N)C(=O)O; X1 = NC1=NCCC(C(N[*:1])C(=O)[*:2])N1; ξβ3hOrn = NCCCC(N)CC(=O)*; Dap = NC[CH](N)C(=O)O
# Experiment: qHTS profiling of the MIPE4 collection as inhibitors of Plasmodium falciparum (DD2) proliferation (AID 743345)
# Conditions: P. falciparum Dd2 in erythrocytes, SYBR Green DNA, 72 h; at 0.217 µM (top of the series)
# Text: Plasmodium falciparum is a virulent malarial parasite that kills 1-2 million people worldwide each year. Transmitted by mosquitoes, the sporozoite form of the parasite enters the blood stream to infect hepatocytes, where they become merozoites that infect red blood cells (erythrocytes). Within erythrocytes, merozoites begin a […] cycle of growth and division, after which the parasite is released to infect new red blood cells. Gametocytes, which form within erythrocytes as well, circulate in the bloodstream and are ingested by the mosquito, thereby completing the life cycle. To profile malarial isolates for differential chemical responses and to identify inhibitors of malarial growth, an assay that measures P. falciparum growth and replication within erythrocytes was employed. This assay uses a DNA binding fluorescent dye (SYBR Green) to detect parasite DNA following cell lysis. Because mature erythrocytes lack DNA, only Plasmodium-derived DNA is detected.
# The SYBR Green viability assay was adapted from a method described previously (Plouffe et al., 2008). For screening 3 ul culture medium was dispensed into 1536 well black clear bottom plates (Aurora Biotechnologies) using a Multidrop Combi (Thermo Fisher Scientific Inc.), 23 nL compounds in DMSO were added by a pin tool (Kalypsys), and 5 ul of erythrocytes infected with P. falciparum (0.3% parasitemia, 2.5% hematocrit final concentration) were added. The plates were incubated at 37 C in a humidified incubator in 5% CO2 for 72 h, and 2 ul lysis buffer (20 mM Tris HCl, 10 mM EDTA, 0.16% saponin, 1.6% triton X, 10X SYBR Green I supplied as 10,000X […] by Invitrogen) was added to each well. The plates were mixed for 25 sec with gentle shaking and incubated overnight at room temperature in the dark. The following morning, fluorescence intensity at 485(14) nm excitation and 535(25) nm emission wavelengths was measured on an EnVision (Perkin Elmer) plate reader. Plate reads were normalized relative to the control inhibitor (0.29 uM artemisinin) and vehicle (DMSO) wells present on each plate and then corrected by an algorithm using vehicle-only control plates at the beginning and end of the compound plate stack.
row,SMILES,"parasite growth remaining, % of DMSO control (lower = more inhibition)"
1,NCCCC(N)CC(=O)NCC1NC(=O)C(CO)NC(=O)C(N)CNC(=O)C(C2CCN=C(N)N2)NC(=O)C(=CNC(N)=O)NC1=O (stereo not drawn) (H-[Dap]S[Dap](ξβ3hOrn)[ΔAla(3-NHCONH2)][X1]; lactam 1-C; configuration not given here),92.4%

# Same assay, conditions: P. falciparum Dd2 in erythrocytes, SYBR Green DNA, 72 h; at 28.5 µM (top of the series)
row,SMILES,"parasite growth remaining, % of DMSO control (lower = more inhibition)"
1,NCCCC(N)CC(=O)NCC1NC(=O)C(CO)NC(=O)C(N)CNC(=O)C(C2CCN=C(N)N2)NC(=O)C(=CNC(N)=O)NC1=O (stereo not drawn) (H-[Dap]S[Dap](ξβ3hOrn)[ΔAla(3-NHCONH2)][X1]; lactam 1-C; configuration not given here),100%

# Same assay, conditions: P. falciparum Dd2 in erythrocytes, SYBR Green DNA, 72 h; at 28.5 µM (top of the series) unless noted
row,SMILES,"parasite growth remaining, % of DMSO control (lower = more inhibition)"
1,O=C1CC[C@@]2(O)[C@H]3Cc4ccc(O)c5c4[C@@]2(CCN3CC2CC2)[C@H]1O5,113%
2,CC1=C2C[C@@H]3[C@@H](CC=C4C[C@@H](O)CC[C@@]43C)[C@@H]2CC[C@]12O[C@H]1C[C@H](C)CN[C@H]1[C@H]2C,16.2%
3,Cc1cccc(C)c1NC(=O)CN1CCCC1=O,99.6%
4,Cc1ccnc2c1NC(=O)c1cccnc1N2C1CC1,112%
5,Cc1cc2c(s1)Nc1ccccc1N=C2N1CCN(C)CC1,94.5%
6,CCCC(C)(COC(N)=O)COC(=O)NC(C)C (stereo not given),91%
7,CCn1cc(C(=O)O)c(=O)c2cc(F)c(N3CCNCC3)cc21,60.2%
8,CN1CCN(C(=O)O[C@H]2c3nccnc3C(=O)N2c2ccc(Cl)cn2)CC1,98.2%
9,COc1ccc(C(=O)c2c(C)n(CCN3CCOCC3)c3ccccc23)cc1,95.8%
10,CNCC(O)c1ccc(O)cc1 (stereo not given),99.8%
11,CC1Cc2ccccc2N1NC(=O)c1ccc(Cl)c(S(N)(=O)=O)c1 (stereo not given),34.3%
12,CN(C)[C@@H]1C(=O)C(C(N)=O)=C(O)[C@@]2(O)C(=O)C3=C(O)c4c(O)cccc4[C@@](C)(O)[C@H]3C[C@@H]12,39.9%
13,Cn1c(CCCC(=O)O)nc2cc(N(CCCl)CCCl)ccc21,81.5%
14,Oc1cc(Cl)ccc1Oc1ccc(Cl)cc1Cl,8.79%
15,CC(C)C(=O)Nc1ccc([N+](=O)[O-])c(C(F)(F)F)c1,91%
16,Cc1nc2n(c(=O)c1CCN1CCC(c3noc4cc(F)ccc34)CC1)CCCC2,70.5%
17,CNC(=O)N1N=C(c2ccc(N)cc2)c2cc3c(cc2CC1C)OCO3 (stereo not given),107%
18,Fc1ccc(C(OCCN2CCN(CCCc3ccccc3)CC2)c2ccc(F)cc2)cc1,9.78%
19,O=C(O)C(=O)c1cn(Cc2ccccc2)c2ccc(-c3ccc(OC(F)(F)F)cc3)cc12,108%

row,SMILES,"parasite growth remaining, % of DMSO control (lower = more inhibition)"
1,C[C@@H]1[C@@H](C(=O)C[C@H]2O[C@@H]3O[C@]4(C)CC[C@@H]5[C@H](C)CC[C@@H]([C@H]2C)[C@@]35OO4)O[C@@H]2O[C@]3(C)CC[C@H]4[C@H](C)CC[C@@H]1[C@@]24OO3,7.59%
2,COc1cc2c(c(OC)c1OC)-c1ccc(OC)c(=O)cc1[C@@H](NC(C)=O)CC2,78.8%
3,COc1cc([C@@H]2c3cc4c(cc3[C@H](O)[C@H]3COC(=O)[C@H]23)OCO4)cc(OC)c1OC,89.6%
4,CC(O)(CS(=O)(=O)c1ccc(F)cc1)C(=O)Nc1ccc(C#N)c(C(F)(F)F)c1 (stereo not given),102%
5,O=C(OC1C[C@H]2CC[C@@H](C1)[N+]21CCCC1)C(O)(c1ccccc1)c1ccccc1 (stereo not given in full),48.3%
6,Cc1c(OCC(F)(F)F)ccnc1CS(=O)c1nc2ccccc2[nH]1 (stereo not given),83.1%
7,CC(C)CC(N(C)C)C1(c2ccc(Cl)cc2)CCC1 (stereo not given),99.9%
8,O=P1(NCCCl)OCCCN1CCCl (stereo not given),97.2%
9,O=NN(CCCl)C(=O)NCCCl,102%
10,Cn1cc(C2=C(c3cn(C4CCN(Cc5ccccn5)CC4)c4ccccc34)C(=O)NC2=O)c2ccccc21,19.9%
11,O=NN(CCCl)C(=O)NC1CCCCC1,101%
12,NCC1(CC(=O)O)CCCCC1,87.6%
13,O=c1[nH]c2ccccc2n1CCCN1CCC(n2c(=O)[nH]c3cc(Cl)ccc32)CC1,52.4%
14,Cc1sc2c(c1C)C(c1ccc(Cl)cc1)=N[C@@H](CC(=O)OC(C)(C)C)c1nnc(C)n1-2,24.4%
15,CCOC(=O)c1ncn2c1CN(C)C(=O)c1cc(F)ccc1-2,84.4%
16,N[C@@H](Cc1ccc(N(CCCl)CCCl)cc1)C(=O)O,21.4%
17,COc1ccc(C(CN(C)C)C2(O)CCCCC2)cc1 (stereo not given),58.9%
18,C=C(C)[C@H]1Cc2c(ccc3c2O[C@@H]2COc4cc(OC)c(OC)cc4[C@@H]2C3=O)O1,94.4%
19,CNC(=O)c1ccc(N2C(=S)N(c3ccc(C#N)c(C(F)(F)F)c3)C(=O)C23CCC3)cc1F,81.7%
